Measurements: PubChem BioAssay AID624330 (Southern Research Specialized Biocontainment Screening …, 2012)
Among all 340,000 compounds or so, about 2,100 (0.62%) were called active. The list is a sample of the results. Measured potencies and affinities stand elsewhere. Unmarked numbers belong to inactive results.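 The calls were made as follows: active = first-screen hits whose inhibition reached a set limit at any dose in the follow-up dose series; inconclusive = inhibition above the set first-screen limit but never retested; inactive = the rest.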

Target: Rac GTPase-activating protein 1 (Homo sapiens) (UniProt Q9H0H5)
Sequence (Q9H0H5 whole entry, looked up): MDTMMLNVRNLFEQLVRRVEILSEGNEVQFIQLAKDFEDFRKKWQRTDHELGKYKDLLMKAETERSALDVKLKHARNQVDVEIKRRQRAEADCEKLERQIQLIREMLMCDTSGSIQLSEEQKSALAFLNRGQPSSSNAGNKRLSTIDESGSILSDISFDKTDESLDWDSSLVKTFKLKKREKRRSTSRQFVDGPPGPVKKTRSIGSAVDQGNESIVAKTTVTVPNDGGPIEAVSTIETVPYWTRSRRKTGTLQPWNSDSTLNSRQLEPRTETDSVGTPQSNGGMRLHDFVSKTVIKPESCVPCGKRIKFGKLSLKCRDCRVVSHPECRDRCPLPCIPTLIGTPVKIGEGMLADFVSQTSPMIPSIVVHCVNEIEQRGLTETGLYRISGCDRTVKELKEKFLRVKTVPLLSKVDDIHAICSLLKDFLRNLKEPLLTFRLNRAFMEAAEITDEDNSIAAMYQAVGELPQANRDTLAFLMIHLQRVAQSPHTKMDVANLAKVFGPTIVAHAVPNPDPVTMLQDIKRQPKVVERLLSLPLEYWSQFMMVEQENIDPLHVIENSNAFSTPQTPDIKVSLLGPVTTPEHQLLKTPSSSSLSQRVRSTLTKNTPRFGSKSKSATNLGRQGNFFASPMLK
Assay: MgcRacGAP GTPase-activating activity inhibitors, confirmation, biochemical, ADP Hunter fluorescence, primary and confirmatory (AID 624330);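 also: fluorescence reports GDP produced by GAP-driven GTP hydrolysis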
Details: MgcRacGAP-stimulated Rac1 GTP hydrolysis, at 30 µM, stronger effect = higher value, GST-tagged Rac1 F28L mutant substrate

Question: `O=C(OCC(=O)N1CCc2ccccc21)c1ccncc1` was tested. Which inhibition did it give?
Answer: 3.21%

Question: How did the inhibition turn out when `CCC(CC)CN1CCC(CN2CCNC(=O)C2=O)CC1` was run?
Answer: 0.28%

Question: `CC(=O)Nc1ccc(OC(=O)c2cc3cc(Br)ccc3oc2=O)cc1` was tested. Which inhibition did it give?
Answer: 10.4%

Question: Which inhibition does the source give for `COc1ccc(NC(=O)c2cc3cc(OC)ccc3oc2=O)cc1` here?
Answer: 7.32%

Question: Which inhibition does the source give for `COc1cccc2cc(C(=O)Oc3ccccc3)c(=O)oc12` here?
Answer: 15.6%

Question: `O=C(Oc1ccccc1)c1cc2ccccc2oc1=O` was tested. Which inhibition did it give?
Answer: -4.44%

Question: Which inhibition does the source give for `COc1cccc2cc(C(C)=O)c(=O)oc12` here?
Answer: -3.65%

Question: For `CCOc1ccccc1OC(=O)c1cc2ccccc2oc1=O`, which inhibition is on record?
Answer: 9.21%

Question: For `COc1ccc(NC(=O)c2cc3ccccc3oc2=O)cc1`, which inhibition is on record?
Answer: 20.1%

Question: How did the inhibition turn out when `COc1cc(C(C)=O)ccc1OC(=O)c1cc2cccc(OC)c2oc1=O` was run?
Answer: 2.6%

Question: For `CCN(CC)S(=O)(=O)c1ccc(C(=O)Oc2cc(C)[nH]c(=O)c2[N+](=O)[O-])cc1`, which inhibition is on record?
Answer: 0.7%

Question: Which inhibition does the source give for `CCc1cccc(NS(=O)(=O)c2c(C)nc3scc(C)n3c2=O)c1` here?
Answer: 1.2%

Question: With `C[C@@H]1CN([C@H](C)CO)C(=O)c2cc(NC(=O)Nc3ccc(F)cc3)ccc2O[C@@H](C)CCCCO[C@H]1CN(C)Cc1ccc(C(=O)O)cc1` as the compound, how does the inhibition read?
Answer: 10.2%

Question: With `COc1ccc(N2C(=NC(=O)C3CC3)SC3CS(=O)(=O)CC32)cc1Cl` (stereo not drawn) as the compound, how does the inhibition read?
Answer: 8.01%

Question: How did the inhibition turn out when `Cc1ccsc1C(=O)OCC(=O)NC1CCCCC1` was run?
Answer: -3%

Question: Which inhibition does the source give for `O=C1CC(N2CCN(c3ccccc3)CC2)C(=O)N1c1cccc(Cl)c1` (stereo not drawn) here?
Answer: 11.1%

Question: `COc1ccc(N2CC(C(=O)NNC(=O)c3ccc(Br)cc3)CC2=O)c(OC)c1` (stereo not drawn) was tested. Which inhibition did it give?
Answer: 5.62%

Question: With `O=C(Nc1nc(-c2ccc(F)cc2)cs1)c1cccc(N2C(=O)CCC2=O)c1` as the compound, how does the inhibition read?
Answer: 4.08%

Question: Which inhibition does the source give for `CCOC(=O)N1c2ccccc2Sc2ccccc21` here?
Answer: 1.37%

Question: `Cc1ccc(SCC(=O)N2c3ccccc3Sc3ccccc32)cc1` was tested. Which inhibition did it give?
Answer: 6.99%

Question: With `COc1cc2c(cc1OC)C(c1cccs1)N(C(=O)c1ccncc1)CC2` (stereo not drawn) as the compound, how does the inhibition read?
Answer: 11.6%

Question: `COc1cccc(OCC(=O)NC2CCCCCC2)c1` was tested. Which inhibition did it give?
Answer: -1.14%

Question: How did the inhibition turn out when `CCN1CCN(C(=O)c2cc3cc4cc(OC)ccc4nc3s2)CC1` was run?
Answer: 8.34%

Question: Which inhibition does the source give for `NNC(=O)c1cc2cc3ccccc3nc2s1` here?
Answer: 4.35%

Question: With `O=[N+]([O-])c1cc([N+](=O)[O-])c(Oc2cc(Cl)ccc2Cl)cc1NC1CCCCCCC1` as the compound, how does the inhibition read?
Answer: 3.85%

Question: How did the inhibition turn out when `COc1cccc(CN2CCC(C(=O)N3CCN(Cc4ccc5c(c4)OCO5)CC3)CC2)c1` was run?
Answer: 27.8%

Question: With `COc1cccc(CN2CCC(C(=O)N3CCN(c4ccccc4F)CC3)CC2)c1` as the compound, how does the inhibition read?
Answer: 15.7%

Question: Which inhibition does the source give for `CCOC(=O)C1CCN(Cc2ccc(OCc3ccccc3)cc2)CC1` here?
Answer: 18.4%

Question: For `CCOC(=O)C1CCN(Cc2cccc(Oc3ccc(Cl)cc3)c2)CC1`, which inhibition is on record?
Answer: 21%

Question: Which inhibition does the source give for `CCOC(=O)C1CCCN(Cc2ccc(-c3ccccc3)cc2)C1` (stereo not drawn) here?
Answer: -2.6%

Question: `CCOC(=O)C1CCN(Cc2cccc(OCc3ccccc3)c2)CC1` was tested. Which inhibition did it give?
Answer: 19.5%

Question: Which inhibition does the source give for `CCOC(=O)C1CCN(Cc2ccccc2C(F)(F)F)CC1` here?
Answer: 8.95%

Question: `CCOC(=O)C1CCN(Cc2ccccc2C)CC1` was tested. Which inhibition did it give?
Answer: 2.84%
